# Laboratory results: PubChem BioAssay (Tox21)
# Where “and” joins values, the source holds several entries; their conditions need not be identical. Identical values can stand only once. Inconclusive results are not listed. A call without a number means that no potency is given here. The source holds several records for some structures; these can differ, active in one and inactive in another. Calls of active or inactive are those of the source. Calls come from the whole dose curve; as a rule, active = well fitted curve in the direction sought with a large enough effect in the repeat runs; inconclusive = weak or mixed curves; inactive = no such curve, though single readings can be large; an effect the other way counts as inactive or inconclusive.
# Assay: qHTS RealTime-Glo MT Cell Viability Assay in HepG2 cells - 32 hour (AID 1224877); note: nearly all actives have a fitted effect of over 55% in size
# Details: RealTime-Glo luminescence; series mostly up to 76.8 µM; activity change, negative = cytotoxic: at the top concentration
# How it was run: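 Viability was tracked continuously by NanoLuc luminescence from prosubstrate reduced by living HepG2 cells, at successive time points over 40 h of compound exposure. Cells with reagent were preincubated 5 h at 37 °C before compound addition.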
SMILES,outcome,"activity change, negative = cytotoxic"
CCCCC(CC)COC(=O)C(C#N)=C(c1ccccc1)c1ccccc1 (stereo not drawn),inactive,–
OCCOCCOCCO,inactive,–
CC(C)CC(=O)CC(C)C,inactive,–
Nc1cc([N+](=O)[O-])ccc1O,inactive,–
Cc1cccc(O)c1,inactive,–
CCC(O)OC(O)CC (stereo not drawn),inactive,–
CCCCCCCCCCCCCCCO,inactive,–
O=C(CC(C(=O)OC1CCCCC1)S(=O)(=O)O)OC1CCCCC1 (stereo not drawn),inactive,–
C[C@H]1C[C@@H]2[C@H]([C@@H](O)C[C@@]3(C)[C@H]2CC[C@]3(O)C(=O)CO)[C@@]2(C)C=CC(=O)C=C12,inactive,–
N[C@@H](Cc1cc(I)c(Oc2cc(I)c(O)c(I)c2)c(I)c1)C(=O)O,inactive,–
O=C(Oc1ccccc1)c1ccccc1,inactive,–
CCc1cccc(C)c1N,inactive,–
ON=C1CCCCC1,inactive,–
Fc1ccc(Br)cc1,inactive,–
CCCCCCCCCCCCc1ccccc1,inactive,–
CCCCCC1=CCCC1=O,inactive,–
CC(C)(N)CO,inactive,–
OCC(CO)(CBr)CBr,inactive,–
CC(=O)CC(=O)Nc1ccccc1C,inactive,–

SMILES,outcome,"activity change, negative = cytotoxic"
CCC(O)OCCCOC (stereo not drawn),inactive,–
O=c1[nH]nnc2ccccc12,inactive,–
COS(C)(=O)=O,inactive,–
COCCCOc1ccnc(CS(=O)c2nc3ccccc3[nH]2)c1C (stereo not drawn),inactive,–
O=P(OC(CCl)CCl)(OC(CCl)CCl)OC(CCl)CCl,inactive,–
COc1ccc(Nc2ccccc2)c(C)c1,inactive,–
CC1=C(C)S(=O)(=O)CCS1(=O)=O,inactive,–
C=C(C)C(=O)O[C@H]1C[C@@H]2CC[C@@]1(C)C2(C)C,inactive,–
CN(C)CCOCCN(C)C,inactive,–
CN(C)CCCN,inactive,–
Nc1ccccc1[N+](=O)[O-],inactive,–
O=C(O)c1ccccc1C(c1ccc(O)cc1)c1ccc(O)cc1,inactive,–
CC[C@H](C)C(=O)O[C@H]1C[C@@H](C)C=C2C=C[C@H](C)[C@H](CC[C@@H]3C[C@@H](O)CC(=O)O3)[C@H]21,–,-18.9% (inactive)
O=C(O)CCCC[C@@H]1SC[C@@H]2NC(=O)N[C@@H]21,inactive,–
CCCCC(CC)COC(=O)CS (stereo not drawn),inactive,–
CSCCC=O,inactive,–
c1ccc2c(c1)ccc1ccccc12,inactive,–
Cc1cccnc1,inactive,–

# Assay: A CellTox Green Cytotoxicity Assay to monitor cytotoxicity in HepG2 cells - 24 hour (AID 1224878); note: nearly all actives have a fitted effect of over 45% in size; note: potency is the fitted concentration of half-maximal effect
# Details: CellTox Green fluorescence; series mostly up to 76.8 µM; cytotoxicity: at the top concentration
# How it was run: (§1)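 Continuous culture of HepG2 cells with a membrane-impermeant DNA dye; rising fluorescence marks dead cells. Compound exposure lasted up to 40 h at 37 C, with reads every 8 h from 0 h.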
SMILES,Potency,cytotoxicity
CCCCC(CC)COC(=O)C(C#N)=C(c1ccccc1)c1ccccc1 (stereo not drawn),inactive,–
OCCOCCOCCO,inactive,–
CC(C)CC(=O)CC(C)C,inactive,–
Nc1cc([N+](=O)[O-])ccc1O,inactive,–
Cc1cccc(O)c1,inactive,–
CCC(O)OC(O)CC (stereo not drawn),inactive,–
CCCCCCCCCCCCCCCO,inactive,–
O=C(CC(C(=O)OC1CCCCC1)S(=O)(=O)O)OC1CCCCC1 (stereo not drawn),inactive,–
C[C@H]1C[C@@H]2[C@H]([C@@H](O)C[C@@]3(C)[C@H]2CC[C@]3(O)C(=O)CO)[C@@]2(C)C=CC(=O)C=C12,inactive,–
N[C@@H](Cc1cc(I)c(Oc2cc(I)c(O)c(I)c2)c(I)c1)C(=O)O,inactive,–
O=C(Oc1ccccc1)c1ccccc1,inactive,–
CCc1cccc(C)c1N,inactive,–
ON=C1CCCCC1,inactive,–
Fc1ccc(Br)cc1,inactive,–
CCCCCCCCCCCCc1ccccc1,inactive,–
CCCCCC1=CCCC1=O,inactive,–
CC(C)(N)CO,inactive,–
OCC(CO)(CBr)CBr,inactive,–
CC(=O)CC(=O)Nc1ccccc1C,inactive,–

SMILES,Potency,cytotoxicity
CCC(O)OCCCOC (stereo not drawn),inactive,–
O=c1[nH]nnc2ccccc12,inactive,–
OC[C@H]1O[C@@](CO)(O[C@H]2O[C@H](CO)[C@@H](O)[C@H](O)[C@H]2O)[C@@H](O)[C@@H]1O,inactive,–
COS(C)(=O)=O,inactive,–
COCCCOc1ccnc(CS(=O)c2nc3ccccc3[nH]2)c1C (stereo not drawn),inactive,–
O=P(OC(CCl)CCl)(OC(CCl)CCl)OC(CCl)CCl,inactive,–
COc1ccc(Nc2ccccc2)c(C)c1,inactive,–
CC1=C(C)S(=O)(=O)CCS1(=O)=O,inactive,–
C=C(C)C(=O)O[C@H]1C[C@@H]2CC[C@@]1(C)C2(C)C,4.87 µM (active) and inactive,–
CN(C)CCOCCN(C)C,inactive and 49 µM (active),–
CN(C)CCCN,inactive,–
Nc1ccccc1[N+](=O)[O-],inactive,–
O=C(O)c1ccccc1C(c1ccc(O)cc1)c1ccc(O)cc1,inactive,–
CC[C@H](C)C(=O)O[C@H]1C[C@@H](C)C=C2C=C[C@H](C)[C@H](CC[C@@H]3C[C@@H](O)CC(=O)O3)[C@H]21,24.9 µM (active) and 10.7 µM (active),–
O=C(O)CCCC[C@@H]1SC[C@@H]2NC(=O)N[C@@H]21,inactive,–
CCCCC(CC)COC(=O)CS (stereo not drawn),–,2.9% (inactive)
CSCCC=O,inactive,–
c1ccc2c(c1)ccc1ccccc12,–,1.42% (inactive)
Cc1cccnc1,inactive,–

# Assay: A CellTox Green Cytotoxicity Assay to monitor cytotoxicity in HepG2 cells - 40 hour (AID 1224879); note: nearly all actives have a fitted effect of over 40% in size; note: potency is the fitted concentration of half-maximal effect
# Details: CellTox Green fluorescence; series mostly up to 76.8 µM; cytotoxicity increase: at the top concentration
# How it was run: as §1
SMILES,Potency,cytotoxicity increase
CCCCC(CC)COC(=O)C(C#N)=C(c1ccccc1)c1ccccc1 (stereo not drawn),inactive,–
OCCOCCOCCO,inactive,–
CC(C)CC(=O)CC(C)C,inactive,–
Nc1cc([N+](=O)[O-])ccc1O,inactive,–
Cc1cccc(O)c1,–,19.5% (inactive)
CCC(O)OC(O)CC (stereo not drawn),inactive,–
CCCCCCCCCCCCCCCO,inactive,–
O=C(CC(C(=O)OC1CCCCC1)S(=O)(=O)O)OC1CCCCC1 (stereo not drawn),inactive,–
C[C@H]1C[C@@H]2[C@H]([C@@H](O)C[C@@]3(C)[C@H]2CC[C@]3(O)C(=O)CO)[C@@]2(C)C=CC(=O)C=C12,inactive,–
N[C@@H](Cc1cc(I)c(Oc2cc(I)c(O)c(I)c2)c(I)c1)C(=O)O,inactive,–
O=C(Oc1ccccc1)c1ccccc1,inactive,–
CCc1cccc(C)c1N,inactive,–
ON=C1CCCCC1,inactive,–
Fc1ccc(Br)cc1,inactive,–
CCCCCCCCCCCCc1ccccc1,inactive,–
CCCCCC1=CCCC1=O,inactive,–
CC(C)(N)CO,inactive,–
OCC(CO)(CBr)CBr,inactive,–
CC(=O)CC(=O)Nc1ccccc1C,inactive,–

SMILES,Potency,cytotoxicity increase
CCC(O)OCCCOC (stereo not drawn),inactive,–
O=c1[nH]nnc2ccccc12,inactive,–
OC[C@H]1O[C@@](CO)(O[C@H]2O[C@H](CO)[C@@H](O)[C@H](O)[C@H]2O)[C@@H](O)[C@@H]1O,inactive,–
COS(C)(=O)=O,inactive,–
COCCCOc1ccnc(CS(=O)c2nc3ccccc3[nH]2)c1C (stereo not drawn),inactive,–
O=P(OC(CCl)CCl)(OC(CCl)CCl)OC(CCl)CCl,inactive,–
COc1ccc(Nc2ccccc2)c(C)c1,inactive,–
CC1=C(C)S(=O)(=O)CCS1(=O)=O,inactive,–
C=C(C)C(=O)O[C@H]1C[C@@H]2CC[C@@]1(C)C2(C)C,7.71 µM (active) and inactive,–
CN(C)CCOCCN(C)C,inactive and 49 µM (active),–
CN(C)CCCN,inactive,–
Nc1ccccc1[N+](=O)[O-],inactive,–
O=C(O)c1ccccc1C(c1ccc(O)cc1)c1ccc(O)cc1,inactive,–
CC[C@H](C)C(=O)O[C@H]1C[C@@H](C)C=C2C=C[C@H](C)[C@H](CC[C@@H]3C[C@@H](O)CC(=O)O3)[C@H]21,7.01 µM (active) and 21.8 µM (active) and 9.52 µM (active),–
O=C(O)CCCC[C@@H]1SC[C@@H]2NC(=O)N[C@@H]21,inactive,–
CCCCC(CC)COC(=O)CS (stereo not drawn),–,4.56% (inactive)
CSCCC=O,–,-4.95% (inactive)
c1ccc2c(c1)ccc1ccccc12,–,9.13% (inactive)
Cc1cccnc1,inactive,–
